SMILES strings stand for the structures. Inconclusive results are not listed. Values without a mark were called inactive. Activity calls are given as the source filed them. Unless noted, calls follow the shape of the dose curve; as a rule, active = well fitted curve in the direction sought with a large enough effect in the repeat runs; inconclusive = weak or mixed curves; inactive = no such curve, though single readings can be large; an effect the other way counts as inactive or inconclusive.

This note sets out measurements from PubChem BioAssay (Tox21).

Assay [1] in a line: qHTS assay to identify small molecule agonists of the vitamin D receptor (VDR) signaling pathway - cell viability counter screen (AID 743224). Also: series mostly up to about 63 µM; % is scaled to controls: 0 for no effect and ±100 for the full control effect; nearly all actives have a fitted effect of over 50% in size. In outline: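 VDR-bla cells were preincubated 4 h at 37C/5% CO2, then exposed to compounds for 16 h. After the 2 h room-temperature bla FRET read, CellTiter-Glo was added to the same wells and luminescence read after 30 min.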
For orientation: In qHTS, concentration-response curves come from the screen itself.

Assay [2] can be described thus: qHTS assay to identify small molecule antagonists of the vitamin D receptor (VDR) signaling pathway - cell viability counter screen (AID 743225). Also: % is scaled to controls: 0 for no effect and ±100 for the full control effect; nearly all actives have a fitted effect of over 50% in size. In outline: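 VDR-UAS-bla HEK 293T cells were plated and incubated 4 h at 37C, then dosed with compound plus 3 nM (final) 1-alpha,25-dihydroxyvitamin D3 for 16 h. After the 2 h beta-lactamase read, viability in the same wells was read as CellTiter-Glo luminescence after 30 min at room temperature.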

Assay [3] can be described thus: qHTS assay to identify small molecule agonists of the NFkB signaling pathway - cell viability counter screen (AID 1159515; calls by dose curve; also: series mostly up to about 61 µM; % is scaled to controls: 0 for no effect and ±100 for the full control effect; nearly all actives have a fitted effect of over 55% in size). In outline: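 NFkB-bla ME-180 cells, 2,000/well, were plated overnight at 37 C, 5% CO2, then exposed to compounds in DMSO for 5 hr. After the bla FRET read, CellTiter-Glo was added to the same wells; luminescence was read after 30 min at room temperature.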

Assay [4] can be described thus: qHTS assay to identify small molecule agonists of the endoplasmic reticulum stress response signaling pathway (AID 1159516; active = well fitted activation curve with a large enough effect in the signal ratio in the repeat runs, not every such curve was filed as active; the % refers to the signal ratio; also: % is scaled to controls: 0 for no effect and ±100 for the full control effect). In outline: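 CellSensor ESRE-bla HeLa cells, carrying a beta-lactamase reporter driven by the ER stress response element, were plated overnight and exposed to compounds for 5 hr at 37 C. Reporter activity was read as FRET substrate fluorescence after 2 hr at room temperature.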

The nature of assay [5]: qHTS assay to identify small molecule agonists of the endoplasmic reticulum stress response signaling pathway - cell viability counter screen (AID 1159517; calls by dose curve; also: series mostly up to about 61 µM; % is scaled to controls: 0 for no effect and ±100 for the full control effect; nearly all actives have a fitted effect of over 50% in size). Put shortly:
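Cells, HeLa ESRE-bla; density, 1,500/well; dosing, 5 hr at 37 C, 5% CO2; readout, CellTiter-Glo luminescence after 30 min RT.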

A short description of assay [6]: qHTS assay to identify small molecule antagonists of the retinoid-related orphan receptor gamma (ROR-gamma) signaling pathway - cell viability counter screen (AID 1159520). Also: % is scaled to controls: 0 for no effect and ±100 for the full control effect; nearly all actives have a fitted effect of over 50% in size. In outline: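 Cytotoxicity was read from cellular ATP (CellTiter-Glo luminescence) after 16 hr at 37 C with 1 uM doxycycline induction. The inducer was added 2 hr after compound transfer to Tet-on ROR gamma CHO cells.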

Assay [7] concerns the target Nuclear receptor ROR-gamma (Homo sapiens) (UniProt P51449). The experiment in a line: qHTS assay to identify small molecule antagonists of the retinoid-related orphan receptor gamma (ROR-gamma) signaling pathway (AID 1159521). In outline:
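Tet-on ROR-gamma CHO cells with ROR response element-luciferase reporter; compounds added 2 hr before 1 uM doxycycline induction, then 16 hr at 37 C. Antagonism scored as decreased ONE-Glo luminescence.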

Assay [8] in a line: qHTS assay to identify small molecule agonists of the AP-1 signaling pathway - cell viability counter screen (AID 1159525; calls by dose curve; also: nearly all actives have a fitted effect of over 55% in size). Put shortly: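 Luminescent ATP readout (Cell Titer Glo, 30 min RT), normalised to DMSO and tetra n-octyl ammonium bromide controls. Cells were ME-180 AP-1-bla in 0.5% dialyzed FBS Opti-MEM, with a 5 h, 37 °C compound exposure.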
Assay [9] is described as follows: qHTS assay to identify small molecule agonists of the AP-1 signaling pathway (AID 1159526; calls by dose curve; also: % is scaled to controls: 0 for no effect and ±100 for the full control effect).
The target of assay [10] is Retinoic acid receptor RXR-alpha (Homo sapiens) (UniProt P19793). The experiment in a line: qHTS assay to identify small molecule agonists of the RXR signaling pathway (AID 1159527; calls by dose curve; also: % is scaled to controls: 0 for no effect and ±100 for the full control effect; nearly all actives have a fitted effect of over 35% in size). In outline:
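GeneBLAzer RXR-alpha-UAS-bla HEK 293T cells in 2% charcoal-stripped FBS medium were exposed to compounds for 16 hr at 37 C in agonist mode. Beta-lactamase reporter read as 460/530 nm FRET ratio after 2 hr substrate loading.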

Assay [11] can be described thus: qHTS assay to identify small molecule agonists of the RXR signaling pathway - cell viability counter screen (AID 1159529). In outline: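 RXR-alpha-UAS-bla HEK 293T cells in medium with 2% charcoal-stripped FBS were pre-incubated 5 hr, then compound-treated 16 hr at 37 C. Viability was read by CellTiter-Glo luminescence in the same wells as the beta-lactamase assay, with tetraoctyl ammonium bromide as positive control.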

Assay [12] is described as follows: qHTS assay to identify small molecule antagonists of the retinoid acid receptor (RAR) signaling pathway - cell viability counter screen (AID 1159551). Also: % is scaled to controls: 0 for no effect and ±100 for the full control effect; nearly all actives have a fitted effect of over 35% in size. Put shortly:
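C3RL4 cells were seeded overnight at 37 C, then treated with compounds plus 1 uM (final) retinol for 6 h at 37 C. Viability was read as ATP by CellTiter-Glo luminescence after 30 min at room temperature.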

The nature of assay [13]: qHTS assay to identify small molecule antagonists of the retinoic acid receptor (RAR) signaling pathway (AID 1159552). Put shortly: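 Retinol signaling pathway inhibitors screened in C3RL4 RARE-luciferase reporter cells seeded overnight at 37 C, then compounds added with 1 uM (final) retinol as pathway substrate. After 6 hr at 37 C, luciferase luminescence read after 30 min at room temperature.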

A short description of assay [14]: qHTS assay to identify small molecule agonists of the retinoic acid receptor (RAR) signaling pathway (AID 1159553). Also: potency is read from the fitted curve at half-maximal effect. Put shortly:
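C3RL4 cells carrying a RARE luciferase reporter were plated overnight at 37 C, then exposed to compounds in DMSO for 6 hr at 37 C and 5% CO2. Luminescence was read 30 min after luciferase reagent addition at room temperature.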

Assay [15] is described as follows: qHTS assay to identify small molecule antagonists of the estrogen related receptor (ERR) signaling pathway - cell viability counter screen (AID 1224818).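 Also: series mostly up to about 46 µM; viability measured after 17.5 h of compound exposure; % is scaled to controls: 0 for no effect and ±100 for the full control effect.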 In outline:
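ERR reporter cells plated 6 h at 37 C/5% CO2, then compounds in DMSO pin-transferred and incubated 17.5 h at 37 C. Viability read as CellTiter-Fluor fluorescence after 30 min at 37 C.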

The nature of assay [16]: qHTS assay to identify small molecule antagonists of the estrogen related receptor (ERR) signaling pathway (AID 1224819). Put shortly: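 ERR reporter cells were plated at 2,000 cells/well and left 6 h at 37 C/5% CO2 before pin-tool transfer of compounds in DMSO. After 18 h at 37 C, One-Glo was added and luminescence was read 30 min later at room temperature.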
Assay [17] is described as follows: qHTS assay to identify small molecule agonists of the estrogen related receptor (ERR) signaling pathway (AID 1224820). Also: % is scaled to controls: 0 for no effect and ±100 for the full control effect. Put shortly: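 ERR reporter cells (NTP line) plated 2,000/well, incubated 6 h at 37 C/5% CO2, then pinned with compounds in DMSO and held 18 h at 37 C. One-Glo added; luminescence read after 30 min at room temperature.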
Assay [18] relates to estrogen-related receptor alpha (ERRalpha) with PGC-1alpha coactivator, human. Description: qHTS assay to identify small molecule antagonists of the estrogen related receptor signaling pathway with the pleiotropic PPARgamma coactivator (PGC) (AID 1224821; calls by dose curve). Put shortly: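 Cells engineered for PGC/ERR signalling (line from NTP) were plated 6 h at 37 C/5% CO2, then exposed to DMSO-dissolved compound for 18 h at 37 C. Luciferase activity was read by One-Glo luminescence after 30 min at room temperature.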

Assay [19] is described as follows: qHTS assay to identify small molecule antagonists of the estrogen related receptor signaling pathway with the pleiotropic PPARgamma coactivator (PGC) cell viability counter screen (AID 1224822). In outline:
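PGC/ERR cells were seeded at 2,000 cells/well, rested 6 h at 37 C/5% CO2, then given compounds in DMSO by pin tool and incubated 17.5 h at 37 C. Viability came from CellTiter-Fluor fluorescence after 30 min.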

Assay [20] can be described thus: qHTS assay to identify small molecule agonists of the estrogen related receptor signaling pathway with the pleiotropic PPARgamma coactivator (PGC) (AID 1224823). Also: % is scaled to controls: 0 for no effect and ±100 for the full control effect. Put shortly:
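PGC/ERR reporter cells were seeded, rested 6 h at 37 C/5% CO2, then exposed to compounds in DMSO by pin transfer for 18 h at 37 C. Luciferase activity was read as luminescence after One-Glo reagent and 30 min at room temperature.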

Chain of Retinoic acid receptor RXR-alpha (Homo sapiens) (P19793 whole entry, looked up): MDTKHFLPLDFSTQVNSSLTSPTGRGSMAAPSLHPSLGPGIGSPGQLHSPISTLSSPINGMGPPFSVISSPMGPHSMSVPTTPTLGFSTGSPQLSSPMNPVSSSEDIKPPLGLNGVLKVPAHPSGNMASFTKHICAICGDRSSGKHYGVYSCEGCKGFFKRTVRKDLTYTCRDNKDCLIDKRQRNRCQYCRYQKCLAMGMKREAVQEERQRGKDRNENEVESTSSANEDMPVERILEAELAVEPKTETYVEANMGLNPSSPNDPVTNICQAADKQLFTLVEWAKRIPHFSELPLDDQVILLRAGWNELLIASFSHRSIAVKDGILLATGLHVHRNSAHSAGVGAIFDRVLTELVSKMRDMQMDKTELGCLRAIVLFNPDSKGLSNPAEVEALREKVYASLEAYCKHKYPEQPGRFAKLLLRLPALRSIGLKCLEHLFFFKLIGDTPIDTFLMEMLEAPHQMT

`CC(C)(C)OC(=O)c1cccc(N)c1`: the compound was called inactive in [1], in assay [2], in assay [3], in [4], in [5] and in assay [6]. The compound was classed as inactive in assay [8], in assay [9] and in [12]. The Potency result in assay [7], in assay [10], in assay [11] and in assay [13] was “inactive” throughout.
In the case of `CN1CCN(c2cc3c(nn2)Oc2ccccc2N3C)CC1`, the outcome in assay [1], in [3], in assay [4] and in assay [5] was inactive. For the same compound, the activity, negative = cytotoxicity in assay [6] is 0.179% [at 19 µM]. In assay [7], the activity change, negative = inhibition was 55.1% [at 19 µM]. The viability change, negative = cytotoxic in assay [8] is 4.25% [at 15.8 µM]. Further, the activation was 0.803% [at 15.8 µM] in [9] and 10.7% [at 15.8 µM] in [10]. The values for the activity change, negative = cytotoxicity in [11] and in assay [12] were 1.18% [at 15.8 µM] and 0.0499% [at 19 µM], respectively. For the same compound, the activity, negative = inhibition in assay [13] was 162% [at 19 µM]. Moreover, the Potency in assay [14] was 5.8 µM (active).
Take `CNCC(O)c1ccc(O)c(O)c1` (stereo unspecified): the compound was classed as inactive in assay [1], in assay [2], in [3], in assay [4], in assay [5] and in assay [6]. The call in assay [8], in assay [9], in [12], in assay [15], in [16] and in assay [17] was inactive. For the same compound, the compound was called inactive in assay [18], in assay [19] and in assay [20]. Further, the Potency entry in [7], in assay [10], in assay [11] and in assay [14] was “inactive” each time.
In the case of `CC(C)(C)C(=O)Oc1ccc(S(=O)(=O)Nc2ccccc2C(=O)NCC(=O)O)cc1`, the outcome in assay [1], in [2], in assay [3], in assay [4], in [5] and in assay [6] was inactive. In addition, the call in [8], in [9], in [12], in assay [15] and in [19] was inactive. Further, the Potency result in assay [7], in [10], in [11] and in assay [14] was “inactive” in each case.
Consider `Cc1ccc(C(=O)Nc2ccc(S(=O)(=O)O)c3cc(S(=O)(=O)O)cc(S(=O)(=O)O)c23)cc1NC(=O)c1cccc(NC(=O)Nc2cccc(C(=O)Nc3cc(C(=O)Nc4ccc(S(=O)(=O)O)c5cc(S(=O)(=O)O)cc(S(=O)(=O)O)c45)ccc3C)c2)c1`, for which the result in [16], in assay [17], in assay [18], in assay [19] and in assay [20] was inactive.
Consider `CC[N+](CC)(CC)CCOc1cccc(OCC[N+](CC)(CC)CC)c1OCC[N+](CC)(CC)CC`, for which the compound was called inactive in [19].
Turning to `CCNS(=O)(=O)c1ccc(C)cc1`, the result in assay [1], in [2], in [3], in [4], in [5] and in assay [6] was inactive. Moreover, the outcome in [9] and in [12] was inactive. For the same compound, the Potency entry in assay [7], in [10], in assay [11], in assay [13] and in assay [14] was “inactive” in each case.
In the case of `CCN1CCOCC1`, the outcome in assay [1], in assay [2], in [3], in assay [4], in assay [5] and in assay [8] was inactive. The compound was called inactive in assay [9] and in assay [12]. Also, the Potency result in assay [7], in assay [10], in assay [11], in assay [13] and in [14] was “inactive” throughout.
For `CC(C)=CCC/C(C)=C/C#N`, the result in [1], in assay [2], in [3], in assay [4], in [5] and in assay [6] was inactive. Also, the outcome in [9] and in assay [12] was inactive. Besides, the Potency result in assay [7], in assay [10], in assay [11] and in assay [13] was “inactive” throughout.
`CN1CCC(=C2c3ccccc3CCc3cccnc32)CC1`: the compound was called inactive in assay [1], in assay [2], in assay [3], in assay [4], in [5] and in [6]. Moreover, the outcome in [8], in assay [9] and in assay [12] was inactive. For the same compound, the Potency entry in assay [7], in assay [10] and in assay [11] was “inactive” each time.
